Assay results as given in PubChem BioAssay (NCI).
Compounds without any hit were thinned out: in the full panel of roughly 83,000, 20% have a hit.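 Single-dose data. Exposure time 48 hours. Values below 10 considered active.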 Values without a mark were called inactive. The source made the active and inactive calls.

system: UACC-257 melanoma; assay: NCI-60 one-dose screen, 48 h (100 = growth as untreated, 0 = no growth, -100 = all killed); conditions: 10 µM

Structure (SMILES) | growth
CC(=O)Oc1ccc(CCN2C(=O)CSC2=S)cc1 | 95.9%
COc1cc(/C=N/n2cnc3oc(-c4ccccc4)cc3c2=N)cc(CN2CCOCC2)c1O | 110%
CCOC(=O)/C=c1\sc2n(c1=O)C1C(NN=2)N(CC)C(=O)N1CC (configuration not stated) | 71.5%
CN(C)c1ccc(/C=N/Nc2nc(N/N=C/c3ccc(N(C)C)cc3)nc(N3CCOCC3)n2)cc1 | 103%
COc1cc2oc(-c3cccc(NC(=O)c4cc(NC(=O)[C@H](C)NC(=O)OC(C)(C)C)ccc4C)c3)cc(=O)c2c(OC)c1OC | 118%
CN1CCN(Cc2ccc(NC(=O)c3cncc(C#Cc4cnc5ccc(NC6CCOCC6)nn45)c3)cc2C(F)(F)F)CC1 | -13.9% (active)
O=C(Nc1ccc(Cl)cc1)Nc1nc2ccc([N+](=O)[O-])cc2s1 | -32.6% (active)
CCCCCCNC(=O)Oc1ccc(/C(=C(/C)c2ccc(OC)cc2)c2ccc(OCCN3CCCC3)cc2)cc1 | 2.85% (active)
O=c1c2ccccc2nc(COc2ccccc2)n1/N=C/C=C/c1ccccc1 | 95.3%
CCCCCc1ccc(S(=O)(=O)N(C(C)=O)c2cccc(-c3csc(N(CCN4CCN(C)CC4)C(C)=O)n3)c2)cc1 | -52.6% (active)
O=C(NNc1nc2cc(F)c(F)cc2n2cccc12)c1ccncn1 | 15.7%
O=C(CCCCCCN1CC(=O)N2[C@@H](c3cccc(Cl)c3)c3[nH]c4ccccc4c3C[C@H]2C1=O)NO | 44%
O=C(/C=C/c1cn(-c2ccccc2)nc1-c1ccc(Cl)cc1)c1cc2ccccc2oc1=O | 93.5%
COc1cc(/C=C/C(=O)c2ccc(NC(=O)COc3cccc4cccnc34)cc2)cc(OC)c1OC | 74.6%
O=C(Nc1cccc(Cl)c1)Nc1nc2ccc([N+](=O)[O-])cc2s1 | -15.2% (active)
O=C(NNc1nc2cc(F)cc(F)c2n2cccc12)c1ccncn1 | 5.21% (active)
C[C@H]1[C@H](C)CC[C@]2(COC(=O)c3cccnc3)CC[C@]3(C)C(=CC[C@@H]4[C@@]5(C)CCCNC(C)(C)[C@@H]5CC[C@]43C)[C@H]12 | 65.7%
CN1CCN(c2ccc(NC(=O)Nc3ccc4c(ccn4-c4cccc(C(N)=O)n4)c3)cc2C(F)(F)F)CC1 | -14% (active)

Structure (SMILES) | growth
COc1ccc(OC)c([C@H]2c3[nH]c4ccccc4c3C[C@H]3C(=O)N(CCCCCCC(=O)NO)CC(=O)N23)c1 | 67.2%
CS(=O)c1nccc(-c2c(-c3ccc(F)c(OCc4ccccc4)c3)nc3sccn23)n1 (configuration not stated) | 19.8%
C=C(C)[C@@H]1CC[C@]2(C(=O)NCCCN(CCC#N)CCC#N)CC[C@]3(C)[C@H](CC[C@@H]4[C@@]5(C)CCC(=O)C(C)(C)[C@@H]5CC[C@]43C)[C@@H]12 | 105%
O=C(CN1C(=O)S/C(=C\c2ccccc2)C1=O)Nc1ccc(C(=O)/C=C/c2cc3ccccc3nc2Cl)cc1 | 71.3%
N#Cc1c(-c2cccs2)cc(-c2cnccn2)nc1SCC(=O)NNC(=S)Nc1ccc(F)cc1 | 112%
CN1CCN(c2nc(-c3cnc4ccccc4n3)cc3ccccc23)CC1 | 91%
CC(C)=CCC[C@](C)(O)[C@H]1CC[C@]2(C)[C@@H]1CC[C@@H]1[C@@]3(C)CCC(NC(=O)c4ccccc4C(=O)O)C(C)(C)[C@@H]3CC[C@]12C (some centres not stated) | 30.5%
CN1CCN(c2ccc3c(C(N)=O)c(NC(=O)c4ccc(C(C)(C)C)cc4)sc3c2)CC1 | 92.7%
COc1ccc(-c2nc(SCC(C)C)nc(N/N=C\c3cccc([N+](=O)[O-])c3)c2C#N)cc1 | 89%
Cc1cc(F)cc(NS(=O)(=O)c2ccc(-c3cnc(C4CC4)o3)cc2)c1 | 59.1%
C/C(=N\NC(=O)CSc1nc2sc3c(c2c(=O)n1-c1ccccc1)CCC(C)C3)c1ccc(Cl)cc1 (configuration not stated) | 75%
COc1ccc(NC(=O)[C@H](C)N)cc1C(=O)Nc1cccc(-c2cc(=O)c3c(OC)c(OC)c(OC)cc3o2)c1 | 109%
IP(CCCSc1n(Cc2ccc3ccccc3c2)c(-c2ccccc2)c(-c2ccccc2)[n+]1Cc1ccc2ccccc2c1)(c1ccccc1)(c1ccccc1)c1ccccc1 | 4.7% (active)
N/C(=N\OC(=O)CSc1nc2ccccc2s1)c1ccc(Cl)cc1 | 104%
CCOC(=O)C1=C(C)Nc2nnc(Nc3ccccc3)n2C1c1ccccc1 (configuration not stated) | 97%
COc1cc(OC)c(S(N)(=O)=O)cc1C(=O)/C=C/c1ccccc1 | 88.6%
CCOC(=O)/C(F)=C/C1CC1C1CCCCC1 (configuration not stated) | 120%

system: M14 melanoma; assay: as above; conditions: 10 µM unless noted

Structure (SMILES) | growth
CC(=O)Oc1ccc(CCN2C(=O)CSC2=S)cc1 | 85.7%
COc1cc(/C=N/n2cnc3oc(-c4ccccc4)cc3c2=N)cc(CN2CCOCC2)c1O | 73%
CCOC(=O)/C=c1\sc2n(c1=O)C1C(NN=2)N(CC)C(=O)N1CC (configuration not stated) | 44.7%
CN(C)c1ccc(/C=N/Nc2nc(N/N=C/c3ccc(N(C)C)cc3)nc(N3CCOCC3)n2)cc1 | 103%
COc1cc2oc(-c3cccc(NC(=O)c4cc(NC(=O)[C@H](C)NC(=O)OC(C)(C)C)ccc4C)c3)cc(=O)c2c(OC)c1OC | 97.9%
CN1CCN(Cc2ccc(NC(=O)c3cncc(C#Cc4cnc5ccc(NC6CCOCC6)nn45)c3)cc2C(F)(F)F)CC1 | -97.2% (active)
O=C(Nc1ccc(Cl)cc1)Nc1nc2ccc([N+](=O)[O-])cc2s1 | -20.4% (active)
CCCCCCNC(=O)Oc1ccc(/C(=C(/C)c2ccc(OC)cc2)c2ccc(OCCN3CCCC3)cc2)cc1 | -35.5% (active)
O=c1c2ccccc2nc(COc2ccccc2)n1/N=C/C=C/c1ccccc1 | 97.8%
CCCCCc1ccc(S(=O)(=O)N(C(C)=O)c2cccc(-c3csc(N(CCN4CCN(C)CC4)C(C)=O)n3)c2)cc1 | -71.7% (active)
O=C(NNc1nc2cc(F)c(F)cc2n2cccc12)c1ccncn1 | 12.9%
O=C(CCCCCCN1CC(=O)N2[C@@H](c3cccc(Cl)c3)c3[nH]c4ccccc4c3C[C@H]2C1=O)NO | 45.6%
O=C(/C=C/c1cn(-c2ccccc2)nc1-c1ccc(Cl)cc1)c1cc2ccccc2oc1=O | 72.8%
COc1cc(/C=C/C(=O)c2ccc(NC(=O)COc3cccc4cccnc34)cc2)cc(OC)c1OC | 91.4%
O=C(Nc1cccc(Cl)c1)Nc1nc2ccc([N+](=O)[O-])cc2s1 | 0.118% (active)
O=C(NNc1nc2cc(F)cc(F)c2n2cccc12)c1ccncn1 | 4.27% (active)

Structure (SMILES) | growth
C[C@H]1[C@H](C)CC[C@]2(COC(=O)c3cccnc3)CC[C@]3(C)C(=CC[C@@H]4[C@@]5(C)CCCNC(C)(C)[C@@H]5CC[C@]43C)[C@H]12 | 79.1%
CN1CCN(c2ccc(NC(=O)Nc3ccc4c(ccn4-c4cccc(C(N)=O)n4)c3)cc2C(F)(F)F)CC1 | -47% (active)
COc1ccc(OC)c([C@H]2c3[nH]c4ccccc4c3C[C@H]3C(=O)N(CCCCCCC(=O)NO)CC(=O)N23)c1 | 83.3%
CS(=O)c1nccc(-c2c(-c3ccc(F)c(OCc4ccccc4)c3)nc3sccn23)n1 (configuration not stated) | 96.5%
CC(=O)NC(C)(C)C(=O)N1CCC[C@H]1C(=O)NC(C)(C)C(=O)N[C@@H](C)C(=O)NC(C)(C)C(=O)N[C@@H](C)C(=O)N[C@@H](CCC(N)=O)C(=O)NC(C)(C)C(=O)N[C@H](C(=O)NC(C)(C)C(=O)NCC(=O)N[C@@H](CC(C)C)C(=O)NC(C)(C)C(=O)N1CCC[C@H]1C(=O)N[C@H](C(=O)NC(C)(C)C(=O)NC(C)(C)C(=O)N[C@@H](CCC(N)=O)C(=O)N[C@@H](CCC(N)=O)C(=O)N[C@H](CO)Cc1ccccc1)C(C)C)C(C)C | 68.5% [4.25 µM]
C=C(C)[C@@H]1CC[C@]2(C(=O)NCCCN(CCC#N)CCC#N)CC[C@]3(C)[C@H](CC[C@@H]4[C@@]5(C)CCC(=O)C(C)(C)[C@@H]5CC[C@]43C)[C@@H]12 | 101%
O=C(CN1C(=O)S/C(=C\c2ccccc2)C1=O)Nc1ccc(C(=O)/C=C/c2cc3ccccc3nc2Cl)cc1 | 78.8%
N#Cc1c(-c2cccs2)cc(-c2cnccn2)nc1SCC(=O)NNC(=S)Nc1ccc(F)cc1 | 104%
CN1CCN(c2nc(-c3cnc4ccccc4n3)cc3ccccc23)CC1 | -80% (active)
Cc1cc(O)c(=O)cc2c1C[C@H]1CC(C)(C)/C=C/C[C@]3(C)Oc4cc(=O)c(O)cc(C)c4C[C@H]3C[C@H](O)[C@@]1(C)O2 | -25.9% (active)
CC(C)=CCC[C@](C)(O)[C@H]1CC[C@]2(C)[C@@H]1CC[C@@H]1[C@@]3(C)CCC(NC(=O)c4ccccc4C(=O)O)C(C)(C)[C@@H]3CC[C@]12C (some centres not stated) | 57.8%
CN1CCN(c2ccc3c(C(N)=O)c(NC(=O)c4ccc(C(C)(C)C)cc4)sc3c2)CC1 | 90%
COc1ccc(-c2nc(SCC(C)C)nc(N/N=C\c3cccc([N+](=O)[O-])c3)c2C#N)cc1 | 76.9%
Cc1cc(F)cc(NS(=O)(=O)c2ccc(-c3cnc(C4CC4)o3)cc2)c1 | 19.5%
C/C(=N\NC(=O)CSc1nc2sc3c(c2c(=O)n1-c1ccccc1)CCC(C)C3)c1ccc(Cl)cc1 (configuration not stated) | -34% (active)
COc1ccc(NC(=O)[C@H](C)N)cc1C(=O)Nc1cccc(-c2cc(=O)c3c(OC)c(OC)c(OC)cc3o2)c1 | 104%
